Test results published in PubChem BioAssay (NCATS).
Results filed as inconclusive are left out. Entries that show only a call come without a potency. The source made the active and inactive calls. Unless noted, calls follow the shape of the dose curve; as a rule, active = well fitted curve in the direction sought with a large enough effect; inconclusive = small, poorly fitted or top-dose-only effect, or another doubt; inactive = no such curve, though single readings can be large; an effect the other way counts as inactive or inconclusive.

Experiments:
[1] = AP1 Signaling Pathway (AID 357; active = well fitted curve in either direction with a large enough effect, not every such curve was filed as active;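 also: ME-180 reporter cells stimulated with EGF at its EC50 level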)
Outline: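 A ratiometric CCF4 readout (405 nm excitation; 460 and 530 nm emission) quantified AP-1-driven beta-lactamase in ME-180 cells after 5 h with compound and EC50 EGF; AC50 values were derived for activators and inhibitors.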

[2] = NFAT Signaling Pathway (AID 444; active = well fitted curve in either direction with a large enough effect, not every such curve was filed as active;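 also: carbachol stimulus at about its EC50 of 1 µM final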); settings: Jurkat NFAT-bla M1, carbachol, beta-lactamase ratio, 5 h; at 38 µM (top of the series)
Outline: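 Read-out: CCF4 FRET ratio (460 nm/530 nm) after 1 h RT dye loading, used for %activity and AC50 from titration series. Cells: Jurkat NFAT-β-lactamase/M1 line, treated with compound plus 1 uM carbachol for 5 h, 37 °C.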

[3] = Stat Signaling Pathway (AID 446; active = well fitted curve in either direction with a large enough effect, not every such curve was filed as active;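 also: ME-180 cervical cancer cells given 40 pM IL-6 alongside compound; SIE-controlled beta-lactamase reporter measured as 460/530 nm FRET emission ratio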)
Outline: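 IL-6/STAT signaling read in ME-180 cells via an SIE beta-lactamase reporter. Stimulus was 40 pM IL-6 (its AC50) for 5 hrs, so both activation and inhibition register.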

[4] = molecular target: Glucocorticoid receptor (Homo sapiens) (UniProt P04150); test: GR-GFP Redistribution (AID 450;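 active = compounds whose dose series gives a full or clear partial fitted curve of increased nuclear translocation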; also: potency is read from the fitted curve at half-maximal effect); settings: U2OS GR-GFP nuclear translocation, laser cytometry, 2 h
[5] = molecular target: Mitogen-activated protein kinase 10 (Mus musculus) (UniProt Q61831); test: JNK3 AlphaScreen Assay (AID 530; active = well fitted curve in either direction with a large enough effect, not every such curve was filed as active;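 also: kinase came from lysate of stimulated human HepG2 cells; signal reports phosphorylation of biotinylated GST-cJun 1-79 at Ser73 with 10 µM ATP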)
Outline: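 Room-temperature AlphaScreen kinase assay; pre-activated HepG2 lysate as JNK3 source, biotin-GST-cJun(1-79) substrate, 10 uM ATP, compound 15 min preincubation.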

[6] = molecular target: 3',5'-cyclic-AMP phosphodiesterase 4B (Homo sapiens) (UniProt Q07343); test: qHTS Assay for Inhibitors of PDE-IV (AID 607; active = well fitted activation curve with a large enough effect in the main read-out, with a control signal flat, not every such curve was filed as active)
Outline: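 Live HEK293 cells with a modified cyclic nucleotide-gated (CNG) channel report intracellular cAMP via membrane-potential dye fluorescence (ex 535/em 590 nm). Endogenous PDE-IV was targeted. Compounds were tested at up to 22.9 uM final; RO 20-1724 100 uM served as control.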

[7] = molecular target: Guanine nucleotide-binding protein G(i) subunit alpha-1 (Homo sapiens) (UniProt P63096); test: qHTS Assay for Inhibitors of RGS12 GoLoco Motif Activity (Green Fluorophore) (AID 879);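 also: negative values mean loss of peptide binding seen as reduced polarization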
Outline: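 Fluorescence polarization assay: 50 nM Gαi1 with 10 nM FITC-labeled RGS12 GoLoco peptide in 10 mM Tris pH 7.5, 150 mM NaCl, 0.1 mM GDP, 0.05% NP40, 10 min at room temperature with compound.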

[8] = qHTS Assay for Identification of Small Molecule Agonists for Thrombopoietin (TPO) Signaling Pathway (AID 917)
Outline: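 Murine Ba/F3 cells expressing human TPO receptor and GPIIb-promoter luciferase, IL-3-starved overnight, given compound plus TPO at 26 pM (EC50). After 24 h at 37 C, 5% CO2, luminescence read.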

[9] = molecular target: Muscarinic acetylcholine receptor M1 (Rattus norvegicus) (UniProt P08482); test: qHTS Assay for Antagonists of Acetylcholine Muscarinic M1 Receptor: Kinetic Measurement of Intracellular Calcium Response (AID 943);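 also: Fluo-4 calcium signal as peak divided by basal fluorescence over 4 min; nearly all actives have a fitted effect of over 75% in size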
Outline: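 CHO cells stably expressing rat M1 were loaded with no-wash Fluo-4 dye for 1 h at 37C, pre-incubated 10 min with compound, then challenged with EC80 carbachol (100 nM final); kinetic calcium read 4 min, peak/basal ratio.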

[10] = molecular target: Muscarinic acetylcholine receptor M1 (Rattus norvegicus) (UniProt P08482); test: qHTS Assay for Antagonists of Acetylcholine Muscarinic M1 Receptor: Measurement of IP-One Response (AID 944); also: nearly all actives have a fitted effect of over 75% in size
Outline: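 CHO cells expressing rat M1 receptor, recovered overnight, were pre-incubated 10 min with compound, then stimulated 30 min with carbachol at EC80 (200 nM) in LiCl-containing buffer, pH 7.4. IP1 accumulation was read by HTRF (620/665 nm).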

[11] = molecular target: Pyruvate kinase (Leishmania mexicana) (UniProt Q27686); test: qHTS Validation Assay for Inhibitors of Leishmania Mexicana Pyruvate Kinase (AID 945)
Outline: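 Read-out: luminescence from PKLight stop/detection reagent, data normalized to DMSO. Reaction: 0.2 nM E451W LmPYK, 0.5 mM PEP, 0.1 mM ADP, pH 7.2, 1 h room temperature.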

[12] = molecular target: Pyruvate kinase PKM (Homo sapiens) (UniProt P14618); test: qHTS Assay for Activators of Human Muscle Pyruvate Kinase (AID 954; active = well fitted curve in the direction sought with a large enough effect, not every such curve was filed as active)
Outline: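 Enzyme was run at intermediate activity so both inhibitors and activators could be detected. ATP formed from ADP and PEP by 0.1 nM human PKM2 during a 1 h room-temperature incubation was quantified by coupled luciferase luminescence.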

[13] = molecular target: Alpha-galactosidase (Coffea arabica) (UniProt Q42656); test: Counterscreen for Glucocerebrosidase Inhibitors: qHTS Assay for Coffee Bean alpha-Galactosidase at pH 4.5 (AID 957)
Outline: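 Green coffee bean enzyme (2 nM final) was incubated with compounds (0.7 nM to 77 uM) and 4-methylumbelliferyl alpha-D-galactopyranoside (80 uM final) in 50 mM citric acid, 0.005% Tween-20, pH 4.5, 20 min at room temperature; AC50 from Hill fits.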

[14] = molecular target: Alpha-galactosidase A (Homo sapiens) (UniProt P06280); test: Counterscreen for Glucocerebrosidase Inhibitors: qHTS Assay for Human alpha-Galactosidase at pH 4.5 (AID 992)
Outline: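 Read-out is 4-methylumbelliferone fluorescence (365 nm excitation, 440 nm emission) after a pH 10 NaOH/glycine stop. Reactions held 2 nM enzyme and 80 uM substrate at pH 4.5 for 20 min at room temperature.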

[15] = molecular target: alpha-glucosidase (Oryza sativa, rice) (UniProt Q653V4); test: Counterscreen for Glucocerebrosidase Inhibitors: qHTS Assay for Rice alpha-Glucosidase at pH 5.0 (AID 997)
Outline: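 Rice alpha-glucosidase (4 nM final) with 400 uM 4-methylumbelliferyl-alpha-D-glucopyranoside in citrate buffer pH 5.0, 20 min at room temperature, stopped at pH 10; fluorescence 365/440 nm, compounds 0.7 nM–77 uM, AC50 from Hill fits.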

[16] = molecular target: Alpha-galactosidase (Coffea arabica) (UniProt Q42656); test: Counterscreen for Glucocerebrosidase Inhibitors: qHTS Assay for Coffee Bean alpha-Galactosidase at pH 5.9 (AID 998)
Outline: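 Compounds were titrated from 0.7 nM to 77 uM against green coffee bean alpha-galactosidase (2 nM) using 80 uM fluorogenic 4-methylumbelliferyl substrate. After 20 min at room temperature, reactions were stopped at pH 10 and read by fluorescence.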

[17] = qHTS Assay for Lipid Storage Modulators (AID 1519; calls by dose curve); settings: Drosophila S3 cells, BODIPY lipid droplet/cell ratio, laser cytometry, cells loaded with oleic acid
Outline: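 Cells seeded at 5,000 per well were treated with compounds over a concentration series and loaded with oleic acid (400 uM, as added). Lipid droplet fluorescence (488 nm excitation, 500-530 nm channel) was read by laser-scanning cytometry and normalized to 20 uM Triacsin C.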

[18] = molecular target: Ubiquitin carboxyl-terminal hydrolase 1 (Homo sapiens) (UniProt O94782); test: Inhibitors of USP1/UAF1: Pilot qHTS (AID 504865);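 also: rhodamine fluorescence freed from ubiquitin-rhodamine substrate followed over time; top concentration of the series differs between compounds; nearly all actives have a fitted effect of over 35% in size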
Outline: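 USP1/UAF1 complex at 1 nM preincubated 15 min at room temperature with compound, then Ub-Rho substrate added at 150 nM final. Fluorescence (480/540 nm) read kinetically in 50 mM HEPES pH 7.8, 0.5 mM EDTA, 1 mM TCEP, 0.1 mg/ml BSA, 0.01% Tween-20.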

[19] = molecular target: DNA dC->dU-editing enzyme APOBEC-3G (Homo sapiens) (UniProt Q9HC16); test: qHTS for inhibitors of Vif-A3G interactions: Validation (AID 588379)
Outline: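 HeLa cells stably expressing Vif and A3G-eYFP, 700 cells/well, incubated overnight at 37 deg C, then exposed to compound overnight at 37 deg C. Inhibition of Vif-mediated degradation read as increased yellow fluorescence (Ex 488/Em 500-530) by laser-scanning cytometry.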

[20] = Primary qHTS for small molecule stabilizers of the endoplasmic reticulum resident proteome: Secreted ER Calcium Modulated Protein (SERCaMP) assay (AID 1508630)
Outline: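 GLuc-SERCaMP-expressing SH-SY5Y cells, pretreated 16 h with compound, are challenged with thapsigargin to empty ER calcium stores; after 4 h, coelenterazine is added directly to the medium and luminescence is imaged.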

Sequence of Glucocorticoid receptor (Homo sapiens) (P04150 whole entry, looked up): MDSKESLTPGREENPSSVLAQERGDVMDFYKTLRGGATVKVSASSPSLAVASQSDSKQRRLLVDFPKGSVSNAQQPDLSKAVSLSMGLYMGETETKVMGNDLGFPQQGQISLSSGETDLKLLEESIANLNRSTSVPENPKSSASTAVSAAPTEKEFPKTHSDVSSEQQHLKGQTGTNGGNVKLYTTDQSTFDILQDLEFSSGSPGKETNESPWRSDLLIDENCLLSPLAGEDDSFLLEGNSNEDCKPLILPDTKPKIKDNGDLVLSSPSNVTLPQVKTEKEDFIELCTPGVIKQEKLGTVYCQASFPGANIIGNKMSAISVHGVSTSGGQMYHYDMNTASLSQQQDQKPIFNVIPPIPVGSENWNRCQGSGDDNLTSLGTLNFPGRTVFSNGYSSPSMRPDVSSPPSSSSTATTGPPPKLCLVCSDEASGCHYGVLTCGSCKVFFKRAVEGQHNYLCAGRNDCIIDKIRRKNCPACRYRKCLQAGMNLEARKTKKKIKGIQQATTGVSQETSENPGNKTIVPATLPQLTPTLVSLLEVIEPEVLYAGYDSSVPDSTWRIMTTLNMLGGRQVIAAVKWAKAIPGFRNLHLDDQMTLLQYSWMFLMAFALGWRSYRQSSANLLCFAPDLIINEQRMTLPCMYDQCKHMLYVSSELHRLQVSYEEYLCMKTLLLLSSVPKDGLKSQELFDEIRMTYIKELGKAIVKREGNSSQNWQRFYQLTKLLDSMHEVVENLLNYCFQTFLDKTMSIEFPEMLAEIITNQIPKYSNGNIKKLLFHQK
Sequence of 3',5'-cyclic-AMP phosphodiesterase 4B (Homo sapiens) (Q07343 whole entry, looked up): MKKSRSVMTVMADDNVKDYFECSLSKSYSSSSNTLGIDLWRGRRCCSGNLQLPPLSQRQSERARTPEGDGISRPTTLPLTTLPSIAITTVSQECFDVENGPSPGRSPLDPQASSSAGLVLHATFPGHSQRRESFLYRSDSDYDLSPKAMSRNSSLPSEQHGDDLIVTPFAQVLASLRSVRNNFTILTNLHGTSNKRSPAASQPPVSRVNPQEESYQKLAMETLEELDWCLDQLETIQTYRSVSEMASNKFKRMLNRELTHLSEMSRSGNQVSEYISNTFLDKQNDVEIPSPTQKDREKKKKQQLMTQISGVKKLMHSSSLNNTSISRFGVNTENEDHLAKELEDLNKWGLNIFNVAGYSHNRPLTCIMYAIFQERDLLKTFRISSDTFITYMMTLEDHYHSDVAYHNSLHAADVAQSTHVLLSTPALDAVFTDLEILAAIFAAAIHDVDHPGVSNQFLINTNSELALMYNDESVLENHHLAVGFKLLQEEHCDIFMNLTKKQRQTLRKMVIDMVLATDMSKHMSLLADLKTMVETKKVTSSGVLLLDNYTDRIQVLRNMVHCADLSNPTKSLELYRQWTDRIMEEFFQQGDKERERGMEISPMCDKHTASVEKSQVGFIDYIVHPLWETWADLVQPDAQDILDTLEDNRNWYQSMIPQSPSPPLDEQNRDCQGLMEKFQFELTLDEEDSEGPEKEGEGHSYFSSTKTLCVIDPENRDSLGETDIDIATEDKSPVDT
Sequence of Muscarinic acetylcholine receptor M1 (Rattus norvegicus) (P08482 whole entry, looked up): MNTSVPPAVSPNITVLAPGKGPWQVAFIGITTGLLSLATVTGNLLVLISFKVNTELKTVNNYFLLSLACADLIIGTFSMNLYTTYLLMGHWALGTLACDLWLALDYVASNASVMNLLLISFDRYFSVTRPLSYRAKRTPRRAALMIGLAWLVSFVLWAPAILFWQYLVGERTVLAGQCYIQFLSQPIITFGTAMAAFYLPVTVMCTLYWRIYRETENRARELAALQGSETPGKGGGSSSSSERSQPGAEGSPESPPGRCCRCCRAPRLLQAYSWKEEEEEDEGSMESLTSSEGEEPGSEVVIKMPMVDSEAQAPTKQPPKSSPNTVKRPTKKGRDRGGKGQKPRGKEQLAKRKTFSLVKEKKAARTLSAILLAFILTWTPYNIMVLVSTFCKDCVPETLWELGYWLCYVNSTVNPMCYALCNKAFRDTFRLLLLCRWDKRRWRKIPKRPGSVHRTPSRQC
Sequence of DNA dC->dU-editing enzyme APOBEC-3G (Homo sapiens) (Q9HC16 whole entry, looked up): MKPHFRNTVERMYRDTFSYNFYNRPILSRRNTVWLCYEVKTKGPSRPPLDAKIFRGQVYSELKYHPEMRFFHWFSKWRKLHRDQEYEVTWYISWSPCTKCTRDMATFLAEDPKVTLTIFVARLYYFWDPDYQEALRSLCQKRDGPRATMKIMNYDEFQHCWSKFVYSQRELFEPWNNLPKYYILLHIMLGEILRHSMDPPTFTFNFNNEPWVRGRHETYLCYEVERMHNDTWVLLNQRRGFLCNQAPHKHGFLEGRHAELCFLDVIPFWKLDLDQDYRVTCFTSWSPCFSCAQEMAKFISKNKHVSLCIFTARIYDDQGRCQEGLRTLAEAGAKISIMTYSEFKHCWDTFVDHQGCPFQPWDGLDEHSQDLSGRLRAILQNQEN
Sequence of Alpha-galactosidase (Coffea arabica) (Q42656 whole entry, looked up): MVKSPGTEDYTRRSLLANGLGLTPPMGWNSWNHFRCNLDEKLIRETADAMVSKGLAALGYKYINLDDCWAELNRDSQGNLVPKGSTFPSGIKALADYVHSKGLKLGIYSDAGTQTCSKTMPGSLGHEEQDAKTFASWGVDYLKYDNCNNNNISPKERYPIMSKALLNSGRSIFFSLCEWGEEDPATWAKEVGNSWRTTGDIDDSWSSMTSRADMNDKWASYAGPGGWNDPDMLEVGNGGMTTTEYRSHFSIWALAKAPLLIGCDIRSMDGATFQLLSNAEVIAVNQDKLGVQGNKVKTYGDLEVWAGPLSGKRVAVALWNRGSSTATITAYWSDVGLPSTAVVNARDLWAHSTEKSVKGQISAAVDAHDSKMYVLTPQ
Sequence of Guanine nucleotide-binding protein G(i) subunit alpha-1 (Homo sapiens) (P63096 whole entry, looked up): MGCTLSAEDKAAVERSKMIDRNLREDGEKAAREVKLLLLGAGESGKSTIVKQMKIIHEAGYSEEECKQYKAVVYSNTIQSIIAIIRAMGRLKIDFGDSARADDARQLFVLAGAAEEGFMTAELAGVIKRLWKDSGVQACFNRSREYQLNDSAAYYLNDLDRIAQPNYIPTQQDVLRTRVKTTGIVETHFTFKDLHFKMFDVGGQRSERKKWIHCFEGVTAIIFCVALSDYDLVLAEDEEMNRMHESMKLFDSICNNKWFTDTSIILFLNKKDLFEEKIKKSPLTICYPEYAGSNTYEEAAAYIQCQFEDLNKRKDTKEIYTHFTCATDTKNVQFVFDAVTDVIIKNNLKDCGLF
Sequence of Alpha-galactosidase A (Homo sapiens) (P06280 whole entry, looked up): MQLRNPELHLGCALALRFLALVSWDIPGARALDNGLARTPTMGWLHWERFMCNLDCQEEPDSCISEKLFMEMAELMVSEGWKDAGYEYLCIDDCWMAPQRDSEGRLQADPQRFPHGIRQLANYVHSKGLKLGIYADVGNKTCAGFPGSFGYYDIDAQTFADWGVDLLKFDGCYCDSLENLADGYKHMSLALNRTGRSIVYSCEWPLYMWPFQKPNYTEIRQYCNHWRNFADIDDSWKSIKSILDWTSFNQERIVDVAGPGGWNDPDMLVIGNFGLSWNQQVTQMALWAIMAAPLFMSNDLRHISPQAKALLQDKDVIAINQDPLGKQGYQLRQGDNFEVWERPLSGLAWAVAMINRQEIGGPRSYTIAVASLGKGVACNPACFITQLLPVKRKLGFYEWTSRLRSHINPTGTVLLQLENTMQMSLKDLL
Sequence of Ubiquitin carboxyl-terminal hydrolase 1 (Homo sapiens) (O94782 whole entry, looked up): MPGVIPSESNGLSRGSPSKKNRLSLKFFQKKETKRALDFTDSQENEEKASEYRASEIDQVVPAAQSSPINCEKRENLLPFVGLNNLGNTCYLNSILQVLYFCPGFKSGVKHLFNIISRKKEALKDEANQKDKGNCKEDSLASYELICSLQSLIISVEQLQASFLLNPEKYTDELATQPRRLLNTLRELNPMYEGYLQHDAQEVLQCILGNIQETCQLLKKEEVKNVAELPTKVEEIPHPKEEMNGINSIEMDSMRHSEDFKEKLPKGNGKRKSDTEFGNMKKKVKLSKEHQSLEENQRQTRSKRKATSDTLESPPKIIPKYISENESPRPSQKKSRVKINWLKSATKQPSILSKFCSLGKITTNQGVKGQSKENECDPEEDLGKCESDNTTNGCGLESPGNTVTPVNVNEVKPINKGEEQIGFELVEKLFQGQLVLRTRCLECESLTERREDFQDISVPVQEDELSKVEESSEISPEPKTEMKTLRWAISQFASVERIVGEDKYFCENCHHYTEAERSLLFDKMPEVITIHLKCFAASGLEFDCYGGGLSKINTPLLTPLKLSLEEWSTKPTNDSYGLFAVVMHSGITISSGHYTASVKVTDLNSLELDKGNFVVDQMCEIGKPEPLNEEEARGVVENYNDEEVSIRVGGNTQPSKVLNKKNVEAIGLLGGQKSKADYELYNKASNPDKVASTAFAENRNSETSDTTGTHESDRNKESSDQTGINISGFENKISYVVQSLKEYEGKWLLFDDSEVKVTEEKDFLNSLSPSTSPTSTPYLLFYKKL
Sequence of Pyruvate kinase (Leishmania mexicana) (Q27686 2-499 E452W): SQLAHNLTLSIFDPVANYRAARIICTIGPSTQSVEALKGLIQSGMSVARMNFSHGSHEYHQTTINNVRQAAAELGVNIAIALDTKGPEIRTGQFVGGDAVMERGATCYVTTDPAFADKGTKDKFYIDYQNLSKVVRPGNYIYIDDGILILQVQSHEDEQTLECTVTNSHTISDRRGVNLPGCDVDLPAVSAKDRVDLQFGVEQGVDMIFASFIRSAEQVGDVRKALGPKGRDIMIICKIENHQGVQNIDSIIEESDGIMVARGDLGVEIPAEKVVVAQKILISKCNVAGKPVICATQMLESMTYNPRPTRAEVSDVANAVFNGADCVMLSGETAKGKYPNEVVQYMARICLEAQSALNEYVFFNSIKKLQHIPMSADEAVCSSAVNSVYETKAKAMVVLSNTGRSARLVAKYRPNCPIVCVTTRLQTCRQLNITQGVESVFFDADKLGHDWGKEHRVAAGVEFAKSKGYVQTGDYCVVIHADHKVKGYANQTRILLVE

Compound: N[C@H](CCP(=O)(O)O)C(=O)O
- outcome [1]: inactive
- activity change, negative = inhibition [2]: 13.5% (inactive)
- outcome [3]: inactive
- Potency [4]: > 46 µM (inactive)
- outcome [5]: inactive
- Potency [6]: inactive
- outcome [7]: inactive
- outcome [8]: inactive
- Potency [9]: inactive
- Potency [10]: inactive
- outcome [11]: inactive
- outcome [12]: inactive
- outcome [13]: inactive
- outcome [14]: inactive
- outcome [15]: inactive
- outcome [16]: inactive
- activity change, negative = inhibition ([17]; at 57.5 µM (top of the series)): 2.56% (inactive)
- max response ([17]; measured here: cell count channel max response): 21.6%
- max response ([17]; measured here: lipid channel max response): 21.4%
- Potency [18]: inactive
- Potency [19]: inactive
- Potency [20]: inactive
